# Many of the other results were omitted from the sample, so hits are more common in it than they were.
# ERK EGF inh = blocks ERK signaling stimulated by EGF; HEK293-V1b, EGF-stimulated phospho-ERK AlphaScreen; Potency, µM (titrated, usually from 11.5 µM), inactives show at the top dose activity change, negative = inhibition, actives largely listed as inhibitors; actives 0.41% (n = 130,000); AID 1454; active = well fitted inhibition curve with a large enough effect;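 note: plate controls were stimulated vehicle wells for no effect and unstimulated vehicle basal for full effect; nearly all actives have a fitted effect of over 55% in size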
#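 HEK293 cells stably expressing V1b receptor, serum-reduced (1% FBS) overnight, pretreated 30 min with compound, then stimulated 5 min with 25 nM EGF; phospho-ERK detected by AlphaScreen SureFire. AC50 from Hill fits, normalized to DMSO and EGF.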
# Starred values were filed as active, the others as inactive; [ ] = remark or other dose. Potency is the fitted concentration of half-maximal effect.
SMILES,ERK EGF inh
Clc1ccc(COC(Cn2ccnc2)c2ccc(Cl)cc2Cl)cc1 (stereo not drawn),28.2µM*
CCN(CC)c1ccc(C=C2C(=O)NC(=S)NC2=O)cc1,28.2µM*
CCC1/C=C/C=CCC(C)C(O)[C@@](C)(O)C(=O)C(C)C(O)C(C)C(=O)C(C)C(O)C(C)C=CC(=O)O[C@H]2C(C)C(CC1)O[C@]1(CCC(C)C(CC(C)O)O1)C2C (stereo partly drawn),19.0%
C[C@H]1O[C@@H](O[C@H]2[C@@H](O)C[C@H](O[C@H]3[C@@H](O)C[C@H](O[C@H]4CC[C@]5(C)C6CC[C@]7(C)[C@@H](C8=CC(=O)OC8)CC[C@]7(O)C6CC[C@@H]5C4)O[C@@H]3C)O[C@@H]2C)C[C@H](O)[C@@H]1O (stereo partly drawn),-5.4%
C=C1C(=O)O[C@H]2[C@H]1[C@H](OC(=O)CC(=O)O[C@@H]1C[C@@H](C)[C@@H]3C=CC(=O)[C@@]3(C)[C@H]3OC(=O)C(=C)[C@H]13)C[C@@H](C)[C@H]1C=CC(=O)[C@]12C,12.6%[57.5 µM]
Cc1nn(Cc2ccccc2)c(C)c1C=C1C(=O)NC(=S)NC1=O,4.6%
C#C[C@@]1(O)CC[C@@H]2[C@@H]3CCC4=CC(=O)CC[C@@]4(C)[C@H]3CC[C@]21C,7.6%[25.7 µM]
Clc1ccc(CS[C@@H](Cn2ccnc2)c2ccc(Cl)cc2Cl)cc1,2.3%[25.7 µM]
CN1CCCC2(CCN(C(=O)Oc3ccccc3)CC2)C1,-5.0%
CN(C)c1ccc(/C=C2\C(=O)NC(=O)N(Cc3ccc(F)cc3)C2=O)cc1,4.7%[57.5 µM]
Cc1nn(C(C)(C)C)c(C)c1/C=N/OC(=O)Nc1ccc(Cl)c(Cl)c1,31.6µM*
NC(N)=NCCCCCCCCCCN=C(N)N,-3.0%
C=C1C(=O)O[C@@H]2C[C@@H](C)[C@@H]3C=CC(=O)[C@@]3(C)[C@@H](OC(=O)CC(=O)O[C@H]3[C@@H]4C(=C)C(=O)O[C@@H]4C[C@@H](C)[C@@H]4C=CC(=O)[C@]43C)[C@H]12,4.47µM*
C=CCNC(=S)Nc1ccc(OC(=O)Nc2ccc(Cl)c(Cl)c2)cc1,-16.3%[57.5 µM]
N#Cc1cccc(NC(=O)N2CC3(CCN(C(=O)Oc4ccccc4)CC3)C2)c1,-3.0%
CN1CCN(c2ccc(S(=O)(=O)C(F)(F)F)cc2[N+](=O)[O-])CC1,-6.3%
C=CCN1C(=O)NC(=O)/C(=C/C=C/c2ccccc2)C1=O,22.4µM*
c1ccc(N2CC[C@@]3(CCCNC3)C2)cc1,8.5%
CCc1ccc(C(=O)NN(C(=O)c2cc(C)cc(C)c2)C(C)(C)C)cc1,3.5%
COc1ccc2c(c1OC)C(=O)O[C@H]2[C@H]1c2cc3c(cc2CCN1C)OCO3,-6.5%[25.7 µM]
Cc1ccc(NC(=O)c2snnc2C)cc1Cl,-40.2%
COc1ccc2c(c1OC)CN1CCc3cc4c(cc3[C@H]1C2)OCO4,4.7%[25.7 µM]
CCC1C(=O)OC[C@H]1Cc1cncn1C (stereo partly drawn),11.2%
c1ccc(Cn2ccnc2)cc1,-11.8%[57.5 µM]
O[N+]1=CC=CCC1=S.On1ccccc1=S.[Zn],20µM*
SMILES,ERK EGF inh
c1csc(CN2CCC3(CCNCC3)CC2)n1,0.2%
CC/C=C\C[C@@H](/C=C/C=C\C/C=C\C/C=C\CCCC(=O)O)OO,-10.1%
CN1CCN(c2ccc([N+](=O)[O-])c3no[n+]([O-])c23)CC1,10µM*
c1ccc(N2CCC3(CCNCC3)CC2)cc1,-8.4%
CCCCCCCCCCCCCCC[C@@H](O)[C@@H](N)COP(=O)(O)O,-16.9%
O=C1NC(=O)N(Cc2ccccc2)C(=O)/C1=C/c1cnc(-c2ccccc2)nc1,0.4%
COC(=O)[C@]1(C)CC[C@@]2(C)CC[C@@]3(C)C4=CC=C5C(=CC(=O)C(O)=C5C)[C@@]4(C)CC[C@@]3(C)C2C1 (stereo partly drawn),14.1µM*
Cc1ncc(CN2CC=C(c3ccccc3)CC2)c(N)n1,5.5%
O=C1NC(=O)N(CCc2ccc(F)cc2)C(=O)/C1=C\C=C\c1ccccc1,-9.1%
CC(=O)N1CCN(c2ccc(OC[C@@H]3CO[C@@](Cn4ccnc4)(c4ccc(Cl)cc4Cl)O3)cc2)CC1,5.8%[25.7 µM]
c1cc(CN2CCCC3(CCNCC3)C2)ccn1,8.4%
CC[C@H](CO)NC(=O)[C@H]1C=C2c3cccc4[nH]cc(c34)C[C@@H]2N(C)C1,5.0%[25.7 µM]
CN1CCN(c2ccc(S(C)(=O)=O)cc2[N+](=O)[O-])CC1,-3.3%
c1cnc(N2CC3(CCNCC3)C2)nc1,-4.7%
C=C1C(=O)O[C@H]2C[C@@H](C)[C@@H]3C=CC(=O)[C@@]3(C)C[C@H]12,0.7%[57.5 µM]
COc1ccc2c(c[n+](C)c3c4cc5c(cc4ccc23)OCO5)c1OC,12.6µM*
CN1CC[C@@]2(c3cccc(O)c3)Cc3nc4ccccc4cc3C[C@H]2C1,18.0%
O=C1C=C2C=CC3C[C@@]2(O1)C1CCCCN31 (stereo partly drawn),2.0%
CCCCC/C=C\C=C\[C@H](CCCCCCCC(=O)O)OO,-9.6%
CC(=O)Oc1c2c(c(CC=C(C)C)c3c1C(=O)C1=CC4CC5C(C)(C)OC(C/C=C(\C)C(=O)O)(C4=O)[C@]15O3)OC(C)(CCC=C(C)C)C=C2 (stereo partly drawn),12.6µM*

# Bioassay records from PubChem BioAssay.
